Molecules are shown by their SMILES. About 83,000 compounds went through this panel and 20% of them were active in at least one assay; those are over-represented in the sample as a whole.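 Cells were grown in 96-well plates and exposed to the test compound at a single concentration for 48 hours; results are reported as percent growth, with values below 10 considered active.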 Activity calls are given as the source filed them.

For 39 compounds, growth results are on record in PubChem BioAssay (NCI).

The assay deals with HL-60(TB) leukemia. The experiment in a line: NCI-60 one-dose screen, 48 h (100 = growth as untreated, 0 = no growth, -100 = all killed). To be noted: 10 µM unless noted.
Consider `COc1ccc(-c2ccc(SCC(=O)Nc3ccc(C#N)cc3)nn2)cc1`, for which the growth was 95.8% (inactive).
Regarding `COCOc1cc2c(=O)c(C)c(C(=O)N[C@@H](Cc3ccccc3)C(O)C(=O)NCc3ccccc3)oc2cc1OC` (some centres undefined), the growth is 99.2% (inactive).
For `O=C(Nc1nc2ccccc2s1)Nc1ccccc1Cl` the value was 97.4% (inactive); for `S=c1nc(-c2ccccc2)cc(-c2cc3ccccc3nc2Cl)[nH]1`, 8.96% (active).
In the case of `O=c1oc2ccc(Br)cc2cc1C1=CSc2nc3sc4c(c3c(=O)n2N=C1)CCCC4`, the growth was 45.4% (inactive).
As to `COc1ccc2[nH]c(O)c(N=Nc3nc(-c4ccc(Cl)cc4)cs3)c2c1`, the growth is 58% (inactive).
Consider `Cc1nn(-c2ccccc2)c2nc(C)n(CC(=O)N/N=C/c3ccccc3O)c(=O)c12`, for which the growth was 7.2% (active).
For `O=C(c1ccc(OCCN2CCOCC2)cc1)C1[C@H](c2ccc(Cl)cc2)[C@@H](c2ccccc2)NC12C(=O)Nc1ccc(Br)cc12` (some centres undefined) the value was -28.5% (active).
On to `N#C/C(=C/c1ccc(Cl)cc1)c1nnc(NC(=O)c2ccc(-n3c(=O)[nH]c4ccccc4c3=O)cc2)s1`, for which the growth is 98.2% (inactive).
As for `CC1=C(C(=O)OCc2ccccc2)C(c2c(O)cc(O)cc2O)n2c(nc3ccccc32)N1` (centres undefined), the figure is 27.2% (inactive); as for `N#Cc1c(-c2ccc(Cl)cc2)nc2n[nH]c(-c3ccc(Cl)cc3)c2c1-c1ccc(C(F)(F)F)cc1`, 1.12% (active); as for `COc1ccc2oc(=O)c(C3(C)NC(=O)c4c(/C=C/C(=O)OC(C)(C)C)cccc4N3)cc2c1` (centres undefined), -5.42% (active).
As for `COC(=O)c1c(C(=O)OC)c2c3ccccc3c3ccccc3n2c1C(=O)C(C)(C)C`, the growth was 72.5% (inactive).
Regarding `CC1=C(C(=O)OC(C)C)C(c2ccc(O)cc2)NC(=O)N1` (centres undefined), the growth was 90.2% (inactive).
For `CC(C)c1sc(NC(=O)c2cc(NC(=O)c3cc(NC(=O)c4cscn4)cn3C)cn2C)nc1C(=O)NCCCN(C)C` the value was -22.6% (active).
For `O=C(N1c2ccccc2Sc2ccccc21)n1ccc2cccnc21` the value was 25.2% (inactive); for `COc1ccc(C(=O)COc2ccc(NC(=O)Nc3ccc(Cl)c(C(F)(F)F)c3)cc2)cc1`, 19% (inactive).
Regarding `CN1C(=O)/C(=C/c2nccs2)SC1=S`, the growth was 89% (inactive).
Consider `Cc1ccc(F)cc1N/C=c1\s/c(=C(\C#N)C(=O)Nc2ccccc2)n(-c2ccccc2)c1=O`, for which the growth was 111% (inactive).
Consider `C=C1CCC2C3(C)COC(c4cc(F)cc(F)c4)OC3CCC2(C)C1CC(O)C1=CCOC1=O` (centres undefined), for which the growth is 61.2% (inactive).
As for `Cc1ccccc1NC(=O)c1cccc(NC(=O)CCl)c1`, the growth was 19% (inactive).
Take `Cn1cc(-c2cc(N)n3nc(-c4cn(C)c5ccccc45)cc3n2)c2cc(Cl)ccc21`: the growth was -26% (active).
For the compound `C/C(=N\N=C1/C(=O)Nc2ccc(Cl)cc21)c1ccc2c(c1)Nc1ccccc1S2`, the growth is 8.43% (active).
On to `CC1(c2ccccc2)NC(=O)N(CC(=O)Nc2ccc(C(=O)/C=C/c3ccccc3)cc2)C1=O` (centres undefined), for which the growth was 10.1% (inactive).
`O=C(Cn1c(/C=C/c2ccc([N+](=O)[O-])cc2)nc2ccccc2c1=O)Nc1ccccc1`: the growth is 102% (inactive).
In the case of `Cc1cccc(C)c1Nc1nnc(-c2c[nH]c3ccccc23)o1`, the growth was 97.2% (inactive).
Turning to `COc1cc(NC(=O)c2cc(-c3ccc(F)cc3F)ccc2O)cc(OC)c1OC`, the growth is 15.8% (inactive).
As to `COc1ccc(NC(=O)c2sc3nc(C(C)C)ccc3c2N)cc1`, the growth is 66.3% (inactive).
Consider `CC1=C2C(=C[C@@](C)(CO)[C@@H]2O)/C(=N\N)[C@](C)(O)C12CC2`, for which the growth is -22.1% (active).
For `CC12CC[C@@H]3[C@]4(C)COC(c5c(F)cccc5F)O[C@@H]4CC[C@@]3(C)[C@@H]1CC(C1=CCOC1=O)O2` (some centres undefined), the growth was 60.3% (inactive).
For `O=C(O)CCCCCCCCCCN1C(=O)/C(=C/c2cnc(-c3ccccc3)s2)SC1=S` the value was 63.6% (inactive); for `COC(=O)c1c(C(=O)OC)c2ccc3c4ccccc4ccc3n2c1C(=O)OC`, 111% (inactive); for `COc1ccc(Nc2nnc(-c3c[nH]c4ccccc34)o2)cc1`, 29.8% (inactive).
Take `Cc1ccc([N+](=O)[O-])c(C(=O)Nc2ccc(-c3ccc4c(c3)NC(=O)/C4=C\c3ccc[nH]3)cc2)c1`: the growth is 49.5% (inactive).
Consider `COc1cc(-c2ccc(/C=N/NC(=O)c3[nH]c4ccc(Br)cc4c3-c3ccccc3)o2)cc(OC)c1OC`, for which the growth is 99.3% (inactive).
As for `COc1ccccc1NC(=O)N/N=C/c1c[nH]c2ccccc12`, the growth was 5.87% (active).
For `C[C@H](Nc1nc(NCCc2ccccc2)nc2ccccc12)c1ccccc1` the value was -48.2% (active); for `C#CCOc1cc(N(CC)CC)ccc1C(C(=O)NC(C)(C)C)N(C(=O)C1CCc2cc(F)ccc2O1)c1ccc(Br)cc1` (centres undefined), 44.7% (inactive).
With `Nc1cc2ccccc2c(=O)n1NC(=O)c1ccccc1`, the growth is 101% (inactive).
